# Assay results published in PubChem BioAssay (NCATS).
# “And” between values parts separate entries of the source, which are not always exact repeats. Equal values may be shown once. Results filed as inconclusive are left out. Entries that show only a call come without a potency. A structure can be active in one record and inactive in another. The source made the active and inactive calls. Calls come from the whole dose curve; as a rule, active = well fitted inhibition curve with a large enough effect; inconclusive = small, poorly fitted or top-dose-only effect; inactive = flat fitted curve, though single readings scatter.
# Tests used:
# [1] = target: Glutathione peroxidase 1 (Homo sapiens) (UniProt P07203); experiment: Primary qHTS Assay for Inhibitors of Recombinant Selenoprotein Glutathione Peroxidase 1 (GPX1) (AID 1845191); settings: recombinant GPX1, GR-coupled NADPH fluorescence, 15 min; series mostly up to 48.8 µM
# In short: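 NADPH consumption tracked by fluorescence at 340/450 nm between t=0 and t=15 min, room temperature. Final mix: 10 nM GPX1, 100 nM glutathione reductase, 1 mM GSH, 0.5 mM NADPH, 0.5 mM cumene hydroperoxide, 0.01% BSA; 30 min compound–enzyme preincubation.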
# [2] = target: Phospholipid hydroperoxide glutathione peroxidase GPX4 (Homo sapiens) (UniProt P36969); experiment: Primary qHTS Assay for Inhibitors of Recombinant Selenoprotein Glutathione Peroxidase 4 (GPX4) (AID 1845192); settings: recombinant GPX4, GR-coupled NADPH fluorescence, 15 min; series mostly up to 50 µM
# In short: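 NADPH consumption followed by fluorescence at 340/450 nm, t=0 and after 15 min at room temperature. Reaction started with cumene hydroperoxide (0.5 mM final) after 30 min compound–GPX4 preincubation; final 200 nM GPX4, 100 nM GR, 1 mM GSH, 0.5 mM NADPH.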
# Note: nearly all actives have a fitted effect of over 65% in size.
# Potency is the fitted concentration of half-maximal effect.
# Chain of Phospholipid hydroperoxide glutathione peroxidase GPX4 (Homo sapiens) (P36969 whole entry, looked up): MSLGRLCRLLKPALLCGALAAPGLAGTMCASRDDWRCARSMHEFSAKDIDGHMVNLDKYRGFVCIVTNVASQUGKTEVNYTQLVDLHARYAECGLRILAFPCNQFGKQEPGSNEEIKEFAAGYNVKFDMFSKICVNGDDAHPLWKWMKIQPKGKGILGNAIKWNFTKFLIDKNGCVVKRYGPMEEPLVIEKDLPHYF
# Chain of Glutathione peroxidase 1 (Homo sapiens) (P07203 whole entry, looked up): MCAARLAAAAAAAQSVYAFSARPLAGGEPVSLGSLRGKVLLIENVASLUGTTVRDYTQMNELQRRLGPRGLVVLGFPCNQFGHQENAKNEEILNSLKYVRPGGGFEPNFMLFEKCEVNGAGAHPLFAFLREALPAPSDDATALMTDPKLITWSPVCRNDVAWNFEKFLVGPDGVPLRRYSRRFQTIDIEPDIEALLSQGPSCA
smiles,measurement,setting,value
Cc1ccc(C)c(OCCCC(C)(C)C(=O)O)c1,Potency,[1],inactive
O=C(O)CCNC(=O)c1ccc(N=Nc2ccc(O)c(C(=O)O)c2)cc1,Potency,[1],inactive
same,Potency,[2],inactive
CCC(C)(Oc1ccc(C2(c3ccc(OC(C)(CC)C(=O)O)cc3)CCCCC2)cc1)C(=O)O (stereo not given),Potency,[1],inactive
Cc1nc2n(c(=O)c1CCN1CCC(c3noc4cc(F)ccc34)CC1)CCCC2,Potency,[1],inactive
O=C1CCc2ccc(OCCCCN3CCN(c4cccc(Cl)c4Cl)CC3)cc2N1,Potency,[1],inactive
same,Potency,[2],inactive
NNc1nncc2ccccc12,Potency,[1],inactive
Cc1cccc(C)c1OCC(=O)N[C@@H](Cc1ccccc1)[C@@H](O)C[C@H](Cc1ccccc1)NC(=O)[C@H](C(C)C)N1CCCNC1=O,Potency,[1],inactive
same,Potency,[2],inactive
CC(C)[N+]1(C)[C@@H]2CC[C@H]1CC(OC(=O)C(CO)c1ccccc1)C2 (stereo not given in full),Potency,[1],inactive
Nc1ncn([C@H]2C[C@H](O)[C@@H](CO)O2)c(=O)n1,Potency,[1],inactive
same,Potency,[2],inactive
CCN(CC)CCOc1ccc(Cc2ccccc2)cc1,Potency,[1],inactive
same,Potency,[2],inactive
Nc1cc(C(Cl)=C(Cl)Cl)c(S(N)(=O)=O)cc1S(N)(=O)=O,Potency,[1],inactive
same,Potency,[2],inactive
CC1(C)CCC(C)(C)c2cc(NC(=O)c3ccc(C(=O)O)cc3)ccc21,Potency,[1],inactive
CCc1nc(N)nc(N)c1-c1ccc(Cl)cc1,Potency,[1],inactive
same,Potency,[2],inactive
CN(C)CCc1c[nH]c2ccc(Cn3cncn3)cc12,Potency,[1],inactive
same,Potency,[2],inactive
NC(=O)Cc1cccc(C(=O)c2ccccc2)c1N,Potency,[1],inactive
Nc1nc(Cl)nc2c1ncn2[C@H]1C[C@H](O)[C@@H](CO)O1,Potency,[1],inactive
same,Potency,[2],inactive
Cc1cc2c(s1)Nc1ccccc1N=C2N1CCN(C)CC1,Potency,[1],16.1 µM (active)
same,Potency,[2],inactive
O=C(O)c1cn(-c2ccc(F)cc2)c2cc(N3CCNCC3)c(F)cc2c1=O,Potency,[1],inactive
CN(C)[C@@H](CCOc1cccc2ccccc12)c1ccccc1,Potency,[1],inactive
same,Potency,[2],inactive
CC(C)(S)[C@@H](N)C(=O)O,outcome,[1],inactive [at 4.49 µM]
same,outcome,[2],inactive [at 4.52 µM]
CN1CCC(=C2c3ccccc3CCc3sccc32)CC1,Potency,[1],inactive
same,Potency,[2],inactive
C=C(c1ccc(C(=O)O)cc1)c1cc2c(cc1C)C(C)(C)CCC2(C)C,Potency,[1],inactive
same,Potency,[2],6.31 µM (active) and inactive and 8.06 µM (active)
CC(=O)O[C@H]1C(=O)[C@@]2(C)C([C@H](OC(=O)c3ccccc3)[C@]3(O)C[C@H](OC(=O)[C@H](O)[C@@H](NC(=O)c4ccccc4)c4ccccc4)C(C)=C1C3(C)C)[C@]1(OC(C)=O)CO[C@@H]1C[C@@H]2O (stereo not given in full),Potency,[1],inactive
same,Potency,[2],inactive
Cc1nccn1CC1CCc2c(c3ccccc3n2C)C1=O (stereo not given),Potency,[1],inactive
c1ccc2[nH]c(-c3cscn3)nc2c1,Potency,[1],inactive
same,Potency,[2],inactive
COc1ccc(C2(C#N)CCC(C(=O)O)CC2)cc1OC1CCCC1 (stereo not given),Potency,[1],inactive
Cc1ncc([N+](=O)[O-])n1CC(C)O (stereo not given),Potency,[1],inactive
same,Potency,[2],inactive
O=C(NOCC1CC1)c1ccc(F)c(F)c1Nc1ccc(I)cc1Cl,Potency,[1],inactive
same,Potency,[2],inactive
CN(c1nccc(=O)[nH]1)C1CCN(c2nc3ccccc3n2Cc2ccc(F)cc2)CC1,Potency,[1],inactive
CN1C(C(=O)Nc2ccccn2)=C(O)c2sccc2S1(=O)=O,Potency,[1],inactive
COCCCN1CCC(NC(=O)c2cc(Cl)c(N)c3c2OCC3)CC1,Potency,[1],inactive
same,Potency,[2],inactive
Cc1cc2cc3c(C)cc(=O)oc3c(C)c2o1,Potency,[1],inactive
CC(C)c1ccc2oc3nc(N)c(C(=O)O)cc3c(=O)c2c1,Potency,[1],22.7 µM (active) and 16.3 µM (active)
same,Potency,[2],12.8 µM (active) and 8.06 µM (active)
CCCCN(CCCC)CCC(O)c1cc2c(Cl)cc(Cl)cc2c2cc(C(F)(F)F)ccc12 (stereo not given),Potency,[1],inactive
same,Potency,[2],inactive
CC(S)C(=O)NCC(=O)O (stereo not given),Potency,[1],inactive
same,Potency,[2],inactive
Cc1cccc(CN2CCN(C(c3ccccc3)c3ccc(Cl)cc3)CC2)c1 (stereo not given),Potency,[1],inactive
same,Potency,[2],inactive
O=C(O)c1cccc(-c2noc(-c3ccccc3F)n2)c1,Potency,[2],inactive
Cc1c(C(=O)NN2CCCCC2)nn(-c2ccc(Cl)cc2Cl)c1-c1ccc(Cl)cc1,Potency,[2],inactive
CC[C@]1(O)C[C@H]2CN(CCc3c([nH]c4ccccc34)[C@@](C(=O)OC)(c3cc4c(cc3OC)N(C=O)[C@H]3[C@@](O)(C(=O)OC)[C@H](OC(C)=O)[C@]5(CC)C=CCN6CC[C@]43[C@@H]65)C2)C1,Potency,[1],inactive
same,Potency,[2],inactive
Cc1nc(-c2ccc(OCC(C)C)c(C#N)c2)sc1C(=O)O,Potency,[1],inactive
same,Potency,[2],inactive
CCC1=C(C)CN(C(=O)NCCc2ccc(S(=O)(=O)NC(=O)NC3CCC(C)CC3)cc2)C1=O (stereo not given),Potency,[2],inactive
O=C(NCCO[N+](=O)[O-])c1cccnc1,Potency,[1],inactive
same,Potency,[2],inactive
NS(=O)(=O)c1cc(C(=O)O)c(NCc2ccco2)cc1Cl,Potency,[1],inactive
same,Potency,[2],inactive
Cc1cc(C2CCCCC2)n(O)c(=O)c1,Potency,[1],inactive
same,Potency,[2],inactive
O=C(OC1C[C@H]2CC[C@@H](C1)[N+]21CCCC1)C(O)(c1ccccc1)c1ccccc1 (stereo not given in full),Potency,[1],inactive
same,Potency,[2],inactive
C[Se]CCC(N)C(=O)O (stereo not given),Potency,[2],inactive
